Consider 5 molecules from PubChem BioAssay.

Calls of active or inactive are those of the source. Unless noted, no rule for the calls is given here.

A short description of assay [1]: compounds binding Alexa647 anti-His antibody – biochemical, small-molecule microarray, 635 nm fluorescence, artefact control for SMM control protein annotation, primary screen (AID 1128).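 Also: score merges feature fluorescence with signal-to-noise for each printed compound spot.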 The settings on record: higher = more signal.
Assay [2] concerns Human papillomavirus type 1a E7 protein (residues 1-88). As to the kind of experiment: HPV1a E7 small-molecule binders, primary screen, biochemical, small-molecule microarray, residues 1-88, 635 nm (AID 1129). The settings on record: small-molecule microarray binding, fluorescence 635 nm; higher = more signal.
Assay [3] concerns the target Focal adhesion kinase 1 (Homo sapiens) (UniProt Q05397). As to the kind of experiment: PTK2 protein binding on printed compound slides – biochemical, small-molecule microarray, 635/667 nm fluorescence, BSA, DTT, primary screen (AID 1130).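 Also: composite of spot emission at 667 nm and signal to noise over triplicate slides.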 The following applies: 635 nm fluorescence, higher = more signal.
Assay [4] relates to Fibrinogen (Alexa647-labelled). Nature of the assay: Alexa647-fibrinogen binding to printed small molecules – biochemical, small-molecule microarray, 635/667 nm fluorescence, artefact control for SMM control-protein annotation, profiling panel (AID 1131).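 Also: z-score merges 667 nm fluorescence with per-spot signal-to-noise over triplicate slides.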 The settings on record: fibrinogen-A647 binding fluorescence, higher = more signal.
Assay [5] concerns the target Follistatin (Homo sapiens) (UniProt P19883). Nature of the assay: FST protein binding to printed compounds – biochemical, small-molecule microarray, 635/667 nm fluorescence, primary screen (AID 1132). The settings on record: 635 nm fluorescence, higher = more signal.
The target in assay [6] is Fibroblast growth factor 2 (Homo sapiens) (UniProt P09038). Nature of the assay: basic fibroblast growth factor binding to printed compounds – biochemical, small-molecule microarray, 635/667 nm fluorescence, primary screen (AID 1133). The following applies: FGF2, fluorescence 635/667, higher = more signal.
Chain of Fibroblast growth factor 2 (Homo sapiens) (P09038 whole entry, looked up): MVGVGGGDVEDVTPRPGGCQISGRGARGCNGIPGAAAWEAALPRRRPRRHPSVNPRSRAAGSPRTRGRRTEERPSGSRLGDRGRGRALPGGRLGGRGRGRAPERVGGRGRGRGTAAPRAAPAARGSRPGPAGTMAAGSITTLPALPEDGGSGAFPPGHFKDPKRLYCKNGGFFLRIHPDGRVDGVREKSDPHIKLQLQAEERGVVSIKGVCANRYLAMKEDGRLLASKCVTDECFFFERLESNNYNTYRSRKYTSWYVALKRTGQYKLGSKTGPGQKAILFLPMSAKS
The nature of assay [7]: JC-1 mitochondrial potential readout, lung cancer cells – cell-based, A549, JC-1 fluorescence, basal, 24 h, 100 nL, profiling panel (AID 1138).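 Also: A549 lung adenocarcinoma cells under basal conditions with no added stimulus; test concentration not given here.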 The following applies: higher = more signal.
The test system of another assay is Lefty1. Nature of the assay: Lefty1 protein binding to printed compounds – biochemical, small-molecule microarray, 635/667 nm fluorescence, primary screen (AID 1139). The settings on record: fluorescence 635/667, higher = more signal.
For assay [8], the system named is wheat germ agglutinin (Triticum aestivum), Alexa647-labelled. Nature of the assay: Alexa647-WGA lectin binding to printed small molecules – biochemical, small-molecule microarray, 635/667 nm fluorescence, artefact control for SMM control-protein annotation, profiling panel (AID 1140).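 Also: score merges 667 nm feature emission with signal to noise over triplicate slides.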 The settings on record: WGA-A647 binding, 635 nm fluorescence, higher = more signal.

In assay [9] the target is Luciferin 4-monooxygenase (Photinus pyralis) (UniProt P08659). Nature of the assay: inhibition of purified Photinus pyralis luciferase – biochemical, luminescence, purified enzyme, 2006 set, primary screen (AID 1141).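 Also: cell-free assay with purified firefly luciferase at 100 ng per well in PBS; test concentration not given here.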 The settings on record: purified firefly luciferase, SteadyGlo luminescence, 30 min; higher = more signal, called active from +8 up or from −8 down.
Chain of Luciferin 4-monooxygenase (Photinus pyralis) (P08659 whole entry, looked up): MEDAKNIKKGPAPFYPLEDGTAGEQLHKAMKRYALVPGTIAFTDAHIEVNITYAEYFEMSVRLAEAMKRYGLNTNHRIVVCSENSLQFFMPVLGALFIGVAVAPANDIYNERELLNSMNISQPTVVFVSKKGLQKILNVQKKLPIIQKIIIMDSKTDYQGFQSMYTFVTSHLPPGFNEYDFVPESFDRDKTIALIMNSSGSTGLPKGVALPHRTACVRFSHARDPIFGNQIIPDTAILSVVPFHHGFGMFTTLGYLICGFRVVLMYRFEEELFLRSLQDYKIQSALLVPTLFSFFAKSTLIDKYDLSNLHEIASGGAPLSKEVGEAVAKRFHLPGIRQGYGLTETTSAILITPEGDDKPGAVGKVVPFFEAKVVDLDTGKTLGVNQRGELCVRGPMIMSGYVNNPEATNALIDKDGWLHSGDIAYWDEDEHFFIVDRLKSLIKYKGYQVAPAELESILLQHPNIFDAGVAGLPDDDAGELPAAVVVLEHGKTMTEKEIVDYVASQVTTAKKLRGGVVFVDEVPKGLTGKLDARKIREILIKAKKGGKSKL
For assay [10], the system named is Wnt5a (protein binding on small-molecule microarray). As to the kind of experiment: small molecules binding Wnt5a protein – biophysical, small-molecule microarray, 635/667 nm fluorescence, primary screen (AID 1142).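 Also: fluorescence read at 667 nm with signal to noise per printed feature.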 The settings on record: 635 nm fluorescence, higher = more signal.
Assay [11] is described as follows: ATP-based viability of Huh7 replicon cells – cell-based, CellTiter-Glo luminescence, basal, 48 h, cytotoxicity control for HCV replication inhibitor project, primary screen (AID 1143).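 Also: Huh7 hepatoma cells carrying a hepatitis C replication reporter with no stimulus; test concentration not given here.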 The settings on record: higher = more signal, called active from +8 up or from −8 down. (In general: In antiviral work, replicon cells carry a viral genome segment that copies itself.)

Assay [12] can be described thus: Pseudomonas biofilm growth suppression – PAO1 strain, BacTiter-Glo luminescence, LB-PBS, primary screen (AID 1144). The settings on record: P. aeruginosa PAO1 biofilm, 12 h, higher = more signal.
The nature of assay [13]: basal CRE-LacZ reporter activity in PC12 – cell-based, unstimulated, primary screen (AID 1145). The following applies: no forskolin, luminescence, 4.5 h, higher = more signal, called active from +8 up or from −8 down.
Assay [14] is described as follows: forskolin-driven CRE-LacZ activity in PC12 – cell-based, CRE-LacZ reporter, forskolin-stimulated, primary screen (AID 1146).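 Also: PC12 cells with 6xCRE LacZ reporter stimulated by forskolin 10 µM; beta-galactosidase reporter signal reflecting CREB driven transcription.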 The settings on record: luminescence, 4.5 h, higher = more signal, called active from +8 up or from −8 down.
Assay [15] deals with Streptavidin (Streptomyces avidinii) (UniProt P22629). Nature of the assay: compounds binding control protein streptavidin – biophysical, small-molecule microarray, 635/667 nm fluorescence, artefact control for SMM compound annotation, primary screen (AID 1147).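 Also: signal reflects streptavidin binding to arrayed compounds as a control protein.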 The following applies: higher = more signal.
Chain of Streptavidin (Streptomyces avidinii) (P22629 whole entry, looked up): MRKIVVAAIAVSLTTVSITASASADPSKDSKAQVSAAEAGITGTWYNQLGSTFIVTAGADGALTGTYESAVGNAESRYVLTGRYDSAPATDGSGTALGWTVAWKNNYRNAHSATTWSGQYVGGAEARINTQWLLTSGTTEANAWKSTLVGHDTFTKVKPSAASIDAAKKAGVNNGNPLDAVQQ
The nature of assay [16]: probe aInhba binding on compound microarray – biochemical, small-molecule microarray, 635/667 nm fluorescence, primary screen (AID 1148).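 Also: score merges 667nm spot fluorescence with signal-to-noise for antibody binding to printed compounds.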 The following applies: higher = more signal.
The target of assay [17] is Torsin-1A (Homo sapiens) (UniProt O14656). Nature of the assay: TOR1A wild-type binding on microarray – cell lysate, small-molecule microarray, lysate, 635/667 nm, primary screen (AID 1149). The settings on record: COS7 hTOR1A-WT lysate, 635 nm fluorescence, higher = more signal.
Chain of Torsin-1A (Homo sapiens) (O14656 whole entry, looked up): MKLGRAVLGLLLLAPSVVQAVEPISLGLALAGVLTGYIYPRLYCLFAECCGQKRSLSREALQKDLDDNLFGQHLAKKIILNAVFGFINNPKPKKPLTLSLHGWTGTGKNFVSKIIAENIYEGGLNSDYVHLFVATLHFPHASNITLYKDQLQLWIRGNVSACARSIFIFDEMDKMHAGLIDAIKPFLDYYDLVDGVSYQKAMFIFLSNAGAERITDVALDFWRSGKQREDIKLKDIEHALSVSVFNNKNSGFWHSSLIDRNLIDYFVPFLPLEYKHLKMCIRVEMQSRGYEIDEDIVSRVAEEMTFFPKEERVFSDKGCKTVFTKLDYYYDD
Assay [18] has the same target. Nature of the assay: torsin A mutant lysate binding on microarrays – cell lysate, small-molecule microarray, COS7 lysate, 635/667 nm fluorescence, primary screen (AID 1150).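 Also: score pools 667 nm emission and signal to noise measuring lysate protein binding.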 The settings on record: COS7 hTOR1A mutant lysate, 635 nm fluorescence, higher = more signal.
The test system of assay [19] is Sonic hedgehog protein (Shh). As to the kind of experiment: Sonic hedgehog microarray binding compounds – biochemical, small-molecule microarray, 635/667 nm fluorescence, primary screen (AID 1151).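 Also: Shh protein binding to compounds spotted on small-molecule microarray slides; score combines spot fluorescence intensity with signal-to-noise across triplicate slides.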 The following applies: 635 nm fluorescence, higher = more signal.

Chain of Follistatin (Homo sapiens) (P19883 whole entry, looked up): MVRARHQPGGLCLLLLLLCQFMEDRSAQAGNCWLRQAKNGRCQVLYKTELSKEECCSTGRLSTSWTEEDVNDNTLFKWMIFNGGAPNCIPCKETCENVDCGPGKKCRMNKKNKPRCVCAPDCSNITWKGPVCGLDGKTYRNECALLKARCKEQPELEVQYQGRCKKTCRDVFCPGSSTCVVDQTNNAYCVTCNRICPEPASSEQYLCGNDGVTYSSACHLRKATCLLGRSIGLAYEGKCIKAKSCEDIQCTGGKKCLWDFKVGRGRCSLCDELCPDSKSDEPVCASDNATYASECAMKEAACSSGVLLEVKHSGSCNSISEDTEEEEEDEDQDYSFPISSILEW
Chain of Focal adhesion kinase 1 (Homo sapiens) (Q05397 whole entry, looked up): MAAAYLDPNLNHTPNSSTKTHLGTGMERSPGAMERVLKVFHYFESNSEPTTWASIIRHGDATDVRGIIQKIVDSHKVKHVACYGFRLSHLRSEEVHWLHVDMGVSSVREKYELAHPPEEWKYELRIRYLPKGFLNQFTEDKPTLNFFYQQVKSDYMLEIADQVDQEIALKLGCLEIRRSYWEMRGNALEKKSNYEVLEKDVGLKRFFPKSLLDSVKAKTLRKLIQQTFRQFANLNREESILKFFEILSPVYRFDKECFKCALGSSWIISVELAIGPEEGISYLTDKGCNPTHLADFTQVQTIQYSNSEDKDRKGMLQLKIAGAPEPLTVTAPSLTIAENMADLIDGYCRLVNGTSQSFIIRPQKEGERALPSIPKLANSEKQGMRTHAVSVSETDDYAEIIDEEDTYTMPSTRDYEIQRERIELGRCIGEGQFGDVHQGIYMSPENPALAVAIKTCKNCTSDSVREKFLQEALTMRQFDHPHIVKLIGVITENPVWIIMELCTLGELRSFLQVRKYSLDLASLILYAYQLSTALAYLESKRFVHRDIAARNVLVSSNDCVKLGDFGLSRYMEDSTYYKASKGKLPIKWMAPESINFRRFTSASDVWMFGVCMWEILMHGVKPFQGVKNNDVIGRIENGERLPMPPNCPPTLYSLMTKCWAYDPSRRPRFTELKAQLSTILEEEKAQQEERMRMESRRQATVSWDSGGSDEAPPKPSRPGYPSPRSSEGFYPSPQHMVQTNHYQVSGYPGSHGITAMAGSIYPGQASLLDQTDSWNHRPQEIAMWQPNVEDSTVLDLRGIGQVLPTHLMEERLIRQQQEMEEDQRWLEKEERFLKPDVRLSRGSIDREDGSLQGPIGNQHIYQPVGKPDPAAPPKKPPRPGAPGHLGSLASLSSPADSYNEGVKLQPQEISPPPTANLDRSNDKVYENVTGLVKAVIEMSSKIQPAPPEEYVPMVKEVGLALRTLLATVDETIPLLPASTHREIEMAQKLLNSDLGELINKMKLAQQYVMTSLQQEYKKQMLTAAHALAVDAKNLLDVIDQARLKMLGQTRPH

Turning to `COCCOC(=O)N1C(=O)[C@@]2(c3cc(C#Cc4ccc(OC)cc4)ccc31)[C@H](c1ccc(OCCO)cc1)N1[C@H](c3ccccc3)[C@H](c3ccccc3)OC(=O)[C@H]1[C@@H]2C(=O)Nc1nc2ccccc2s1`, the composite z-score in assay [1] was found to be 0.52; in [2], 1.16; in assay [3], 0.415; in [4], 0.707; in assay [5], 1.05; in assay [6], 0.464. Also, the composite z-score turned out to be 0.676 in the assay with Lefty1; 0.609 in assay [8]; 0.144 in assay [10]; 1.19 in [15]; 0.164 in assay [16]; 0.29 with Torsin-1A (Homo sapiens) [17]. For the same molecule, the composite z-score with Torsin-1A (Homo sapiens) [18] came out at 0.461; in [19] it was 0.691. For the same molecule, the z-score was -2.05 in assay [7]; -1.27 (inactive) in assay [9]; -1.1 (inactive) in assay [11]; 0.408 (inactive) in assay [12]; 0.272 (inactive) in assay [13]; -0.175 (inactive) in assay [14].
On to `COCCOC(=O)N1C(=O)[C@@]2(c3cc(C#CCCO)ccc31)[C@H](C(=O)N1CCCCCCC1)[C@H]1C(=O)O[C@H](c3ccccc3)[C@H](c3ccccc3)N1[C@@H]2c1ccccc1OCCO`, for which the composite z-score in assay [1] came out at 0.573; in assay [2] it was 1.19; in assay [3], 0.686; in assay [4], 0.885; in assay [5] it was 1.45; in [6], 0.819. In addition, the composite z-score in the assay with Lefty1 was 1.41; in assay [8] it was 1.25; in [10], 0.985; in [15], 2.6; in assay [16], 1.3; in the assay with Torsin-1A (Homo sapiens) [17], 1.22. Also, the composite z-score in the assay with Torsin-1A (Homo sapiens) [18] was 1.62; in [19] it was 1.68. In addition, the z-score in assay [7] was -0.971; in [9], -1.29 (inactive); in assay [11], -2.07 (inactive); in assay [12], 0.893 (inactive); in assay [13] it was 0.0655 (inactive); in assay [14], -0.823 (inactive).
Turning to `C=C[C@@H](OC)[C@H](OC(=O)Nc1ccc(SC)cc1)c1ccc(OCCO)cc1`, the composite z-score turned out to be 2.02 in [1]; 0.815 in assay [2]; 0.317 in assay [3]; 0.951 in assay [4]; 1.17 in assay [5]; 0.377 in assay [6]. The composite z-score with Lefty1 is 0.545; in assay [8] it was 0.653; in [10] it was 0.502; in assay [15], 0.22; in assay [16] it was -0.071; with Torsin-1A (Homo sapiens) [17], 0.615. Further, the composite z-score worked out at 0.8 with Torsin-1A (Homo sapiens) [18] and 1.2 in assay [19]. The z-score is -1.48 in assay [7]; -2.25 (inactive) in assay [9]; -2.53 (inactive) in assay [11]; -0.918 (inactive) in assay [12]; 9.77 (active) in assay [13]; 0.136 (inactive) in assay [14].
Turning to `C=C(CCCC)C(=O)CC[C@H](OC(C)=O)c1ccc(OCCO)cc1`, the composite z-score in assay [1] is 1.45; in assay [2], -0.957; in [3], 0.0145; in assay [4] it was 0.431; in [5] it was -0.243; in assay [6] it was -0.271. Moreover, the composite z-score with Lefty1 was 0.108; in assay [8], 0.359; in assay [10], -0.624; in assay [15], 0.519; in assay [16] it was -0.308; with Torsin-1A (Homo sapiens) [17], -0.822. The results for the composite z-score (in the assay with Torsin-1A (Homo sapiens) [18]; in assay [19]) were -0.514 and -0.0938, respectively. In addition, the z-score in [7] is 0.208; in assay [9] it was -0.66 (inactive); in [11] it was -7.16 (inactive); in assay [12] it was -1.17 (inactive); in assay [13], 5.09 (inactive); in [14], -0.361 (inactive).
Regarding `CC=CC(O)C1C=CC2C(=O)NC(=O)C2N1Nc1ccccn1` (stereo not given), the composite z-score was determined as 1.41 in [1]; 0.497 in assay [2]; 0.381 in [3]; 0.657 in assay [4]; 1.02 in assay [5]; 0.352 in [6]. The composite z-score with Lefty1 is 0.585; in assay [8], 0.0489; in [10], -0.11; in assay [15], 0.149; in assay [16], -0.0645; with Torsin-1A (Homo sapiens) [17], 0.599. Moreover, the results for the composite z-score (in the assay with Torsin-1A (Homo sapiens) [18]; in assay [19]) were -0.164 and 0.77, respectively. For the same molecule, the z-score in assay [7] is 0.514; in assay [9], -0.0429 (inactive); in assay [11], 1.11 (inactive); in assay [12], -0.587 (inactive); in assay [13] it was -0.329 (inactive); in assay [14], 0.701 (inactive).
